# Laboratory results taken from PubChem BioAssay AID504710 (Sanford-Burnham Center for Chemical Genomics, 2011).
# Unmarked numbers belong to inactive results. Active and inactive are the calls of the source.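 How the source made its calls: active means inhibition reaching about 16% in any single replicate (limit read from the data); inactive means the rest.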
# Biological target: Hexokinase HKDC1 (Homo sapiens) (UniProt Q2TB90)
# Assay: HKDC1 hexokinase inhibitors, confirmation, biochemical, single concentration (AID 504710)
# Conditions: recombinant HKDC1, G6PDH/diaphorase/resazurin fluorescence; at 20 µM; active compounds read high
# Hexokinase HKDC1 (Homo sapiens), sequence (Q2TB90 whole entry, looked up): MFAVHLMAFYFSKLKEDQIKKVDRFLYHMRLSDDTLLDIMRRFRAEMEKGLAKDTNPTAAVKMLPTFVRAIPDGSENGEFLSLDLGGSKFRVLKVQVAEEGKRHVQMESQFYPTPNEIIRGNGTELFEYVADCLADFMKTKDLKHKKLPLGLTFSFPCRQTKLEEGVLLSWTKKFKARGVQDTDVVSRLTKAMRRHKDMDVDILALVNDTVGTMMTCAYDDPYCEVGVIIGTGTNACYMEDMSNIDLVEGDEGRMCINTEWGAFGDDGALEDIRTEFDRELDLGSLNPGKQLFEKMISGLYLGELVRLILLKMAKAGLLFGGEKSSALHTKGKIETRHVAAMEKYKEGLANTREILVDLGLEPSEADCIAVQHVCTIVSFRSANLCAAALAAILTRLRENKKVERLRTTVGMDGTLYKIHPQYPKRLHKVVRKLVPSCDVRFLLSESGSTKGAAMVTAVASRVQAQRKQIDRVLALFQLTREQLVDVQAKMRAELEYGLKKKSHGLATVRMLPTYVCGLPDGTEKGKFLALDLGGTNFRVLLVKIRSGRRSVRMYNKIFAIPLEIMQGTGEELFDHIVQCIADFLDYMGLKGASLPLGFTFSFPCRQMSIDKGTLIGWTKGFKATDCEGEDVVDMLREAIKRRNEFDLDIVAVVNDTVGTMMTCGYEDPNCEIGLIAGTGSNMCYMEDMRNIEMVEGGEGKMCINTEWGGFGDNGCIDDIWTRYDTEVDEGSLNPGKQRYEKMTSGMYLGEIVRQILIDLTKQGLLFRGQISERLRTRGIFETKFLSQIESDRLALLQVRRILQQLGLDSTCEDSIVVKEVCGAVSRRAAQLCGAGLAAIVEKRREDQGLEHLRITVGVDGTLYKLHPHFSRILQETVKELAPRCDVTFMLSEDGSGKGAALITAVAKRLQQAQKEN
row,SMILES,inhibition
1,COC1=CC(=O)c2c(ccc3ncnc(N)c23)C1=O,87.6% (active)
2,CCC(c1ccccc1)C(CC)c1cc(O)c(O)c(O)c1 (configuration not stated),35.8% (active)
3,Cc1nc([N+](=O)[O-])c(Br)n1Cc1ccc(Cl)c(Cl)c1,53.8% (active)
4,CCCCC[C@H](O)/C=C/[C@@H]1[C@@H](C/C=C\CCCC(=O)OC)[C@@H](O)C[C@H]1O,61% (active)
5,COC1=CC(=O)C(OC)=C(OC)C1=O,71.9% (active)
6,CC(C)c1nc2oc3c(=O)[nH]cnc3c2c2c1COC(C)(C)C2,48.4% (active)
7,CCc1c(C)c(C#N)c2nc3ccccc3n2c1NC,-43.3%
8,O=Cc1[nH]c2ccccc2c1N(C(=O)CCl)c1ccccc1,34% (active)
9,O=c1c2ccccc2nc2n1CCC2,67.1% (active)
10,CC(C)Nc1nnc(SCC(=O)Nc2ccc3c(c2)C(=O)c2ccccc2C3=O)s1,53.5% (active)
11,CCCc1nc2oc3c(NCC4CCCO4)ncnc3c2c2c1COC(C)(C)C2 (configuration not stated),28.9% (active)
12,O=C1C(Nc2ccccc2)=C/C(=N/S(=O)(=O)c2cccs2)c2ccccc21,65% (active)
13,O=C(CSc1nnc(CCCN2C(=O)c3cccc4cccc(c34)C2=O)n1-c1ccccc1)N1CCN(CCO)CC1,47.6% (active)
14,COc1ccc(NC(=O)CSc2ccc(-c3cccnc3)nn2)c(OC)c1,38.8% (active)
15,Cc1nc([N+](=O)[O-])c(Br)n1CC(=O)c1ccc2ccccc2c1,40.1% (active)
16,CC(OC(=O)c1cc(O)c2ccccc2c1O)C(=O)Nc1ccc(C(N)=O)cc1 (configuration not stated),28.4% (active)
17,O=C1C(Cl)=C(NCc2cccnc2)C(=O)c2ccccc21,-45.1%
18,Cc1ccccc1N=C1NN=C(c2ccccc2F)CS1,-40.3%
19,O=C(/C=C/c1cccs1)Nc1scc(-c2ccccc2)c1C(=O)O,58.2% (active)

row,SMILES,inhibition
1,CC1(C)C(=O)Nc2ccccc2N1C(=O)COC(=O)c1cc(Cl)cc(Cl)c1,-50.1%
2,CC(NC1=CC(=O)c2cccnc2C1=O)C(O)c1ccccc1 (configuration not stated),43.3% (active)
3,O=S(=O)(Nc1cc(Sc2ncn[nH]2)c(O)c2ccccc12)c1ccccc1,48.4% (active)
4,O=C(CN(C(=O)CCC(=O)Nc1ccccn1)c1ccc2c(c1)OCO2)NCc1ccc(F)cc1,31.3% (active)
5,C[N+](C)(CCCCCC[N+](C)(C)CCCN1C(=O)c2cccc3cccc(c23)C1=O)CCCN1C(=O)c2cccc3cccc(c23)C1=O,-82%
6,CCc1ccc(S(=O)(=O)/N=C2\C=C(Nc3ccc(C(=O)O)cc3)C(=O)c3ccccc32)cc1,59.8% (active)
7,O=c1[nH]c2ccccc2n2c(-c3ccccc3)nnc12,58.5% (active)
8,COc1cc(/C=C(\C#N)c2nc3ccc(C)cc3[nH]2)cc([N+](=O)[O-])c1O,42.2% (active)
9,O=C(Nc1ccc(N2CCCC2)cc1)c1cccc(-c2cc3ccccc3oc2=O)c1,-24.8%
10,NC(=NCc1ccc2c(c1)OCO2)NC(=O)c1ccccc1,16.7% (active)
11,O=C(O)CSc1cc(NS(=O)(=O)c2ccc(Cl)cc2)c2ccccc2c1O,45.6% (active)
12,Cn1c(SSc2ccc(-c3cccnc3)n2C)ccc1-c1cccnc1,-248%
13,Cc1[nH]c2ccccc2c1C1=CC(=O)C=CC1=O,52.9% (active)
14,O=C(O)[C@@H](c1ccccc1)N1Cc2ccccc2C1=O,43.8% (active)
15,CC(=O)Nc1ccc(NC2=C/C(=N/S(=O)(=O)c3cccs3)c3ccccc3C2=O)cc1,51.9% (active)
16,CCN(CC)c1ccc2c(c1)oc(=O)c1c(Cl)cc(=O)oc12,47.7% (active)
17,O=C1C=CC(=O)c2c(O)c(CO)c(CO)c(O)c21,39.3% (active)
18,COC(=O)Cn1c2ccc(F)cc2c2nc(C)sc21,-90.4%
